Compound activity deposited in PubChem BioAssay by Johns Hopkins Ion Channel Center.
CHT allo act: allosteric activators of human choline transporter CHT | actives 0.49% (n = 310,000) | B-score at 10 µM | Q9GZV3 | CHT-expressing cells, membrane potential dye, choline EC20; stronger effect = higher value; LV-AA mutant CHT in HEK293 cells;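 active means initial fluorescence not abnormally high and integrated response B-score, plate-corrected, over 3 SD above library mean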
CHT inh: human CHT choline transport inhibition | actives 0.86% (n = 310,000) | Q9GZV3 | CHT-expressing cells, membrane potential dye, choline response; stronger effect = lower value | B-score at 10 µM;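 active means B-score over 3 SD under the library average, and starting fluorescence ratio not unusually high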;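 further: choline stimulus applied at its EC90 after an EC20 pre-addition; B-score computed on integrated fluorescence ratio after choline addition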
ANO1 activ: activators or potentiators of mouse TMEM16A chloride channel; Q8BHY3; B-score at 10 µM; HEK293 TMEM16A/YFP-H148Q/I152L, iodide quench fluorescence; stronger effect = lower value; actives 0.3% (n = 340,000);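 active means fluorescence-ratio B-score plate-corrected deviation score at least 3 library SD below zero, with starting fluorescence score within 5 deviations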;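 further: channel opened by trigger with iodide after compound preincubation; score built on the fluorescence ratio of max minus min over baseline; more negative score means more quench and so TMEM16A activation or potentiation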
Target sequence (Q8BHY3 whole entry, looked up): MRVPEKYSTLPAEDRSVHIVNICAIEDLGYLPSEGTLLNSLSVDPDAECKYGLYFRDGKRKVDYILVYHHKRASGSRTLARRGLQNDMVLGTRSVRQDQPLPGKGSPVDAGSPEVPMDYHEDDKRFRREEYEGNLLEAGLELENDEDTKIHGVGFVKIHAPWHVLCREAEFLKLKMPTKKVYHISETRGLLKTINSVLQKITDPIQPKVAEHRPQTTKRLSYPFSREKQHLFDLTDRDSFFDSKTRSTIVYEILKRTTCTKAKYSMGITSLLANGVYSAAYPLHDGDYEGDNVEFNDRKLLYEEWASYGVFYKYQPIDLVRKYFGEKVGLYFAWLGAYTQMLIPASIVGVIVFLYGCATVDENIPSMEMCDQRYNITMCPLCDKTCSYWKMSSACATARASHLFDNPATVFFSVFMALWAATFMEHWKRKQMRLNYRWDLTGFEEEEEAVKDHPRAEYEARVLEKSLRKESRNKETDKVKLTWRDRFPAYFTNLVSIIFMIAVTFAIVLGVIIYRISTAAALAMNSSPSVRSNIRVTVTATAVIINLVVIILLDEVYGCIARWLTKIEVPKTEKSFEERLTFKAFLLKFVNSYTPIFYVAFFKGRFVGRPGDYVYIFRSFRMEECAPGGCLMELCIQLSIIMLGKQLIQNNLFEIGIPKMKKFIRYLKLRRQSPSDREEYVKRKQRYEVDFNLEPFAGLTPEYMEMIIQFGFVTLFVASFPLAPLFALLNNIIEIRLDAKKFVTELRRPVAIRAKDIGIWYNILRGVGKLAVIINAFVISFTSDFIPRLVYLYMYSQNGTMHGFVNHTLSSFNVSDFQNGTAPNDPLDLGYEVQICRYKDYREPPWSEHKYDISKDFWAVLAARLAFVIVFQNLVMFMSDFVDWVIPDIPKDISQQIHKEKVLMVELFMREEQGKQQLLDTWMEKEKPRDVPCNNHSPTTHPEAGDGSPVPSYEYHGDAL
ANO1 block: blocks the mouse calcium-activated chloride channel TMEM16A; Q8BHY3; HEK293 TMEM16A/YFP iodide influx fluorescence, ionomycin; normalized B-score (activity score, 25-100; higher = stronger inhibition) at 10 µM; actives 1.2% (n = 310,000);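 active means ratio plate-corrected score three or more library SD toward inhibition, starting fluorescence score within five deviations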;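 further: score derived from kinetic fluorescence span divided by baseline fluorescence per well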
CHT inh conf: human CHT inhibition, confirmatory screen | CHT-expressing cells, choline membrane potential dye; LV-to-AA substituted CHT, HEK293 cells | actives 70% (n = 2,400) | shares compounds with CHT inh | CHT activity remaining % of control (stronger effect = lower value), % at 10 µM;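 active means choline transporter activity left, mean of duplicates at 10 µM, below buffer-only control mean minus 3 SD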;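 further: depolarization triggered by choline at its EC90 following an EC20 pre-addition; 0% = hemicholinium-3 full block and 100% = buffer-only control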
HEK293 CHT ctr: CHT inhibitor counter-screen hit in parental HEK293 cells; membrane potential ratio readout (active if shifted either direction beyond buffer ±3SD; no single direction) at 10 µM; actives 4% (n = 2,400); membrane potential dye, choline response; active = decrease or increase beyond buffer ±3SD; shares compounds with CHT inh;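 further: parental cells lack the transporter so any hit is non-specific; ratio is peak minus trough fluorescence over baseline after EC90 choline challenge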
Starred values were filed as active, the others as inactive; i = inactive; nt = no result given. The list is not random: actives were taken first. Their share in the collection is about 2.4%.

SMILES	CHT allo act	CHT inh	ANO1 activ	ANO1 block	CHT inh conf	HEK293 CHT ctr
NC(=O)c1nsc(C(=O)N(Cc2ccc(F)cc2)C(C(=O)NC2CCCC2)c2ccco2)c1N (stereo not given)	i	-7.9*	i	i	i	i
O=C(NC1CCCC1)c1sc(=S)n2c1[nH]c(=O)c1ccccc12	i	-5*	i	i	i	i
Cc1oc(-c2ccccc2)cc1C(=O)Nc1cccc(/C=C\C(=O)O)c1	i	-8.9*	i	i	61%*	i
Cc1cc(C(=O)COC(=O)c2ccccc2O)c(C)n1CC1CCCO1 (stereo not given)	nt	nt	i	nt	nt	nt
COc1c[nH]n(C2CCCCC2)c(=O)c1=O	i	i	i	i	nt	nt
CCOC(=O)c1c(C)n(C)c2ccc(O)c(CN3CCC(C)CC3)c12	i	-14*	i	i	20%*	4.2*
CCOc1ccccc1-c1nc(-c2cc3ccc(C)cc3[nH]c2=O)no1	i	i	i	i	nt	nt
CCN1CCn2c3c(c4cc(Cl)ccc42)CCCC31 (stereo not given)	i	-5.8*	i	i	70%*	i
Cc1ccccc1C(=O)N1CCCN(C(=O)c2ccccc2C)CC1	i	-6.8*	i	i	i	i
Cc1ccc(C2=C(O)c3ccccc3C(=O)C2=O)cc1	i	i	i	i	nt	nt
CCc1nn2c(NCCOC)cc(C)nc2c1-c1ccc(F)cc1	i	-5.1*	i	i	48%*	i
CCC(=O)c1ccc(OCC(=O)OCC(=O)Nc2ccc(C)c(S(=O)(=O)N3CCCCC3)c2)cc1	nt	nt	i	nt	nt	nt
Cn1c(=O)[nH]c(=O)c2c1nc(N1CCN(Cc3ccccc3)CC1)n2CCSc1ncccn1	i	i	i	i	nt	nt
O=C(NCc1ccco1)/C(=C/C=C/c1ccccc1)NC(=O)c1ccco1	i	i	i	i	nt	nt
O=C(Nc1ccc(Cl)cc1)Nc1ccc(N2CCC(C(F)(F)F)CC2)nc1	i	-6.1*	i	i	i	i
COc1ccccc1NC(=O)C1CCCN(c2ncnc3c2nc2n3CCCCC2)C1 (stereo not given)	i	-6.8*	i	i	5.7%*	i
COc1ccc(-c2nc3cc([N+](=O)[O-])ccc3o2)cc1	i	-5.2*	i	i	i	i
Cc1cccc(CCNC(=O)C2CCCN(c3ncnc4c3nc3n4CCCCC3)C2)c1 (stereo not given)	i	-7.6*	i	i	19%*	i
CC(Sc1nnc(-c2ccccc2F)n1C)C(=O)NC1CCCCC1 (stereo not given)	nt	nt	i	nt	nt	nt
CC(=O)N(C)c1ccc(OCC(O)CN(Cc2ccco2)S(=O)(=O)c2ccc(C)cc2)cc1 (stereo not given)	i	i	i	i	nt	nt
O=C(O)CN1C(=O)/C(=C\c2cccc(OC(=O)c3ccco3)c2)SC1=S	i	i	i	i	nt	nt
COC(=O)c1ccc(N2NC(=O)/C(=C/c3cc(OC)c(OC)c(OC)c3)C2=O)cc1	i	i	i	i	nt	nt
O=C(N/N=C/c1cccs1)c1n[nH]c2c1CCCC2	i	-6*	i	i	i	i
CC12CCC(C(=O)NNc3ccc([N+](=O)[O-])cc3)(OC1=O)C2(C)C (stereo not given)	i	-10*	i	i	i	i
CC(C)n1cnc2c(N(C)c3cccc(Cl)c3)nc(N(CCO)CCO)nc21	i	-6.6*	i	i	52%*	i
SMILES	CHT allo act	CHT inh	ANO1 activ	ANO1 block	CHT inh conf	HEK293 CHT ctr
CC1CCCCC1NC(=O)c1c(O)nc2ccccn2c1=O (stereo not given)	i	-7.1*	i	i	60%*	i
CC(=O)OC[C@H]1O[C@H](C/C=N/OC[C@@H](O)[C@H]2O[C@@H]3OC(C)(C)O[C@@H]3[C@H]2O)C=C[C@@H]1OC(C)=O	i	i	nt	i	nt	nt
Cc1ccccc1C(=O)OC(C)CN1CCN(C)CC1 (stereo not given)	i	-6.1*	i	i	46%*	i
Cc1ccc(Oc2ncc(-c3ccc(Cl)cc3)cn2)cc1	i	i	i	i	nt	nt
CCN(CC)S(=O)(=O)c1cccc(C(=O)Nc2cc(C)cc(C)c2)c1	i	i	i	i	nt	nt
CCCn1c2ccccc2c2cnn(CC(=O)NCCN(CC)CC)c(=O)c21	i	-9.1*	i	i	-3.9%*	i
Cc1ccc(C(=O)CSc2n[nH]c(-c3ccco3)n2)cc1C	i	-5.1*	i	i	50%*	i
O=C(O)c1cccc(Cn2c(Cl)c(/C=N/NC(=O)c3cc4ccccc4cc3O)sc2=O)c1	i	i	i	i	nt	nt
Cc1cc(N2CCN(c3ccccn3)CC2)n2cc(-c3ccccc3)nc2n1	i	i	i	i	nt	nt
Cc1ccc(-c2csc3ncnc(-n4nnc5ccccc54)c23)cc1	i	-7.5*	i	i	63%*	i
CC(=O)NN1C(=O)c2ccc(Oc3ccc([N+](=O)[O-])cc3)cc2C1=O	i	i	i	i	nt	nt
Cc1cc(NC(=O)CCC(=O)N(CC(=O)NC2CCCC2)c2ccc(C)c(F)c2)no1	i	i	i	i	nt	nt
NC(=O)c1c(NC(=O)CN2C(=O)NC(Cc3ccccc3)C2=O)sc2c1CCC2 (stereo not given)	i	-6.3*	i	i	62%*	i
COCCNC(=O)c1csc(Nc2cccc3ccccc23)n1	i	i	i	i	nt	nt
CSc1ccc(CNCCCSc2ncccn2)cc1	i	-5.6*	i	i	i	i
O=C(Cn1cc(C(=O)C2CC2)c2ccccc21)NCC1CCCO1 (stereo not given)	i	i	i	i	nt	nt
O=C(COCC(=O)Nc1cccc(C(F)(F)F)c1)Nc1cccc(C(F)(F)F)c1	i	i	i	i	nt	nt
Cc1ccc(C(=O)O)cc1NC(=S)NC(=O)Cc1ccccc1	i	i	i	i	nt	nt
Cc1nc2ccc3[nH]snc3c2n1	i	i	i	i	nt	nt
Cc1cccc(NC(=O)C2CCN(S(C)(=O)=O)CC2)c1C	i	-5.3*	i	i	i	i
Cc1cc(=O)[nH]c(SCC(=O)c2ccc(C)c(C)c2)n1	i	-7.3*	i	i	64%*	i
O=C(c1ccc(Cl)cc1)N1CCCCC(Sc2nnc(-c3ccc4c(c3)OCO4)o2)C1=O (stereo not given)	i	i	i	i	nt	nt
C[C@H]1CN=C2N(CCNC(=O)CCC3CCCCC3)[C@H](Cc3ccc(O)cc3)CN21	i	i	i	i	nt	nt
COc1ccc(C(=O)NCc2cnn(C)c2)cc1OC1CCN(C(C)C)CC1	nt	nt	i	i	nt	nt
CCN(CC)C(=O)CSc1nc2ccc(NC(=O)CSc3nnc(N)s3)cc2s1	i	i	i	i	nt	nt
